SUMO Mot1 rescue = inhibitors of SUMOylation pathway: yeast Mot1-301 growth rescue; S. cerevisiae Mot1-301 growth rescue, ATP luminescence, 38.5C; percent above DMSO median, 100 means doubled; growth rescue, % at 18.8 µM; 320,000 tested, 1% active; AID 2716;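 active = every valid replicate shows activation above 250% relative to neutral control wells; inactive = the rest, any valid replicate at or below 250%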
AI-2 QS modul = Vibrio harveyi AI-2 quorum sensing modulation; Vibrio harveyi JMH597 AI-2 luminescence/OD600 ratio, 9 h; hits give low values; strain lacks LuxN and CqsS sensors; 0 = neutral-control median; activity change, % at 7.5 µM; 300,000 tested, 0.4% active; AID 2094; in the data active = activity change below about -75%, passing the limit was not always enough; inconclusive = no clear call, values can overlap the other calls;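 note: luminescence divided by OD600 gain over 9 h not by final OD600 alone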
ARNT-TACC3 inh = disrupts binding between human ARNT and TACC3; Q9Y6A5; AlphaScreen His-ARNT PAS-B/GST-TACC3 binding, luminescence; TACC3 fragment carries E629A point mutation; inhibition, % at 9.99 µM; 390,000 tested, 0.66% active;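 active = mean inhibition of replicates at least 50% and at least half of replicates each reaching 50%; inconclusive = half or more replicates reach 50% but mean below 50%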
Bfl-1 A1 inh = inhibitors of the anti-apoptotic protein A1, read as caspase activation; MEF A1-2A-BIM cells, Caspase-Glo 3/7 luminescence, 3 h; percent of clofoctol response, vehicle zero; caspase activation, % (test concentration not listed); 330,000 tested, 0.066% active; AID 2462;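 active = over half of replicate activation scores above 10%, or exactly half above 10 with the replicate mean above 10; inconclusive = replicate mean below 10 yet half the replicates above 10; inactive = over half of replicates below 10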
aDG glyco act = increases alpha dystroglycan glycosylation; Pro5-aDG cells, alpha-DG glycosylation AlphaScreen (IIH6); 0% Pro5, 100% B10-LARGE cell signal; activation, % at 10 µM; 360,000 tested, 0.22% active; AID 624168;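 active = activation of at least 8% versus controls, or a plate z-score of at least 8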;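 note: Pro5 are CHO cells carrying HIG-tagged alpha-DG that lacks glycosylation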
Each line names hits and unclear results; the compound was inactive in the other large screens. The list is not random: actives were taken first. Their share in the collection is about 1.8%.

O=C(NC1CCCCC1)C(c1ccc(F)cc1)N(CCc1ccccc1)C(=O)CN1C(=O)c2ccccc2S1(=O)=O (stereo unspecified)	Bfl-1 A1 inh 17.8
O=C(O)C1Cc2[nH]cnc2C(c2ccccc2O)N1 (stereo unspecified)	ARNT-TACC3 inh 82
c1ccc(-c2nc(N3CCCCCC3)c3ccccc3n2)nc1	ARNT-TACC3 inh 76.1
COC(=O)c1ccc(=O)c2nc3/c(=C/O)c(O)cc(=O)c3[nH]c12	ARNT-TACC3 inh 59 (no result: AI-2 QS modul)
CN(C)CCN1C(=O)C(=O)/C(=C(/O)c2ccc(S(=O)(=O)N3CCOCC3)cc2)C1c1ccc(Br)cc1 (stereo unspecified)	none
CC(=O)Nc1ccc(NC(=O)CCOc2cc(C)ccc2C)cc1	none
O=C(CCSc1ccccc1)Nc1nccs1	none
Nc1nc(O)c(N=Nc2ccc(S(N)(=O)=O)cc2)c(=O)[nH]1	none (no result: ARNT-TACC3 inh, aDG glyco act)
NS(=O)(=O)c1ccc(F)c(C(=O)O)c1	none
CO[C@H]1CN(C)C(=O)c2ccc(NS(=O)(=O)c3ccc(F)cc3)cc2OC[C@@H](C)NC[C@@H]1C	none (no result: SUMO Mot1 rescue, AI-2 QS modul, Bfl-1 A1 inh, aDG glyco act)
CCOc1cc(/C=C2\C(=O)N(c3ccc(C(N)=O)cc3)N=C2C)ccc1OC(=O)c1cccs1	ARNT-TACC3 inh 14.3
CN1CCN(C(c2ccc(Br)cc2)c2cc(Cl)c3cccnc3c2O)CC1 (stereo unspecified)	AI-2 QS modul -141 (no result: ARNT-TACC3 inh)
O=C(CC1SC(=NCc2ccccc2)NC1=O)Nc1ccccc1 (stereo unspecified)	SUMO Mot1 rescue active
c1ccc(-c2nnc(-c3ccccc3)o2)cc1	none
COc1ccc(-c2nnc(NC(=O)C3=COCCO3)o2)cc1	ARNT-TACC3 inh 46
CN(C)S(=O)(=O)c1ccc(C(=O)OCC2CCCO2)cc1 (stereo unspecified)	AI-2 QS modul -77
Cc1ccc(S(=O)(=O)Nc2cc(Cl)c(O)c3ncccc23)cc1	AI-2 QS modul -226.8, ARNT-TACC3 inh 47.8
Cc1ccc(NC(=O)CCN2C(=O)NC(C)(C)C2=O)cc1F	none (no result: SUMO Mot1 rescue, AI-2 QS modul, Bfl-1 A1 inh)
CN(/N=C/c1cccs1)c1cc(=O)n(C)c(=O)[nH]1	none
COc1cccc(C(=O)Nc2nnc(-c3ccc(Cl)cc3)o2)c1	AI-2 QS modul -87
CC(C)C[C@H]1CN(CCCC[C@@H]2CNC(=O)C(=O)N2Cc2ccccc2)C(=O)C(=O)N1CCc1ccc(O)cc1	none (no result: SUMO Mot1 rescue, AI-2 QS modul, ARNT-TACC3 inh, Bfl-1 A1 inh)
CC(C)(C)c1cnnn1-c1ccc(-c2csc(N)n2)cc1	none
Cc1cccc(Nc2nc(OCC#N)nc(N(C)C)n2)c1	none
CCOC(=O)c1cccc(NC(=O)Cn2cc3c(n2)CCC(C)C3)c1 (stereo unspecified)	AI-2 QS modul -77
Cc1sc2ncnc(SCC(=O)N3CCCCC3)c2c1C	none (no result: ARNT-TACC3 inh)
CN(C)c1ccc(N/C=C/C(=O)C(C)(C)C)cc1	ARNT-TACC3 inh 26.8
COc1ccccc1NC(=O)C(=O)NNC(=O)c1ccco1	none
CC(C)CC(NC(=O)c1ccc(Cl)cc1Cl)C(=O)O (stereo unspecified)	SUMO Mot1 rescue 271 (no result: ARNT-TACC3 inh)
COc1ccccc1N1CCN(C/C=C/c2ccc(N(C)C)cc2)CC1	none (no result: ARNT-TACC3 inh, aDG glyco act)
O=S(=O)(c1cccs1)N1CCN(CC(O)COC2CCCc3ccccc32)CC1 (stereo unspecified)	none (no result: ARNT-TACC3 inh)
O=C1c2cc(O)cc(O)c2C(=O)c2c1cc(O)c([C@@H](CO)CCO)c2O	ARNT-TACC3 inh 46
CCOc1cc(C2NC(=O)NC(C)=C2C(=O)OCc2ccccc2)ccc1O (stereo unspecified)	ARNT-TACC3 inh 44
Cc1c(C(c2ccc(Br)cc2)c2c(C)n(C)n(-c3ccccc3)c2=O)c(=O)n(-c2ccccc2)n1C	none
CC(=O)N(Cc1c(C)nn(-c2ccccc2)c1Cl)c1ccc(Cl)cc1	none
CN1CCN(CC(=O)Nc2nc3ccccc3s2)CC1	none
CCCCn1c(=O)[nH]c(=O)c2c1nc(Cn1ncc(Cl)c(Cl)c1=O)n2CCC	Bfl-1 A1 inh 6.8
CCN(CC)c1ccc(N=Nc2ncn[nH]2)cc1	ARNT-TACC3 inh 70
CCOC(=O)C1(CCOC)CCN(Cc2ccc3nonc3c2)CC1	SUMO Mot1 rescue 327.1
O=C(NNc1cccc(Cl)n1)c1cccnc1Cl	Bfl-1 A1 inh inconclusive (no result: ARNT-TACC3 inh)
CCOC(=O)C(=O)NNc1ccc(F)cc1	SUMO Mot1 rescue 413 (no result: ARNT-TACC3 inh)
O=C(Nc1ccc2c(c1)[C@@H]1C[C@H](CC(=O)N3CCc4ccccc4C3)O[C@H](CO)[C@@H]1O2)c1ccc2c(c1)OCO2	ARNT-TACC3 inh 47.6 (no result: SUMO Mot1 rescue, AI-2 QS modul, Bfl-1 A1 inh, aDG glyco act)
CC(=O)Nc1cccc(NC(=O)C2CCCN2C(=O)Nc2ccccc2C)c1 (stereo unspecified)	none
O=C(Cn1nnc2ccccc2c1=O)NC1CCCc2ccccc21 (stereo unspecified)	none
Cc1noc(C)c1S(=O)(=O)N(C)C[C@@H]1OCCCC[C@H](C)Oc2ccc(NC(=O)CCC(F)(F)F)cc2C(=O)N([C@H](C)CO)C[C@@H]1C	none (no result: SUMO Mot1 rescue, AI-2 QS modul, Bfl-1 A1 inh, aDG glyco act)
COc1ccc(CN2C(=O)N(c3ccc(OC)cc3)C(=O)C2CC(=O)Nc2ccccc2)cc1 (stereo unspecified)	none
Cc1cc(C)cc(OCC(=O)NNC(=O)c2ccccn2)c1	ARNT-TACC3 inh 68.1 (no result: AI-2 QS modul)
c1ccc(OCCn2c(-c3ccco3)nc3ccccc32)cc1	none
O=C(O)COc1ccc2oc3ccccc3c2c1	none
NS(=O)(=O)c1ccc(N=Nc2c[nH]c(=O)c(O)c2)cc1	ARNT-TACC3 inh 52
CCC(Sc1ncccc1Nc1ccccn1)C(=O)O (stereo unspecified)	none
O=C(O)c1ccc(NCc2ccncc2)cc1	none
COc1ccc(CN2CSC(=S)N(Cc3ccc(OC)cc3)C2)cc1	SUMO Mot1 rescue 328
O=C(Nc1ccc(Cl)c(Cl)c1)c1ccncc1	none
Oc1ccccc1-c1nnc(COc2ccccc2)o1	none (no result: ARNT-TACC3 inh)
O=C(/C=C/c1cccs1)N1CCC2(CC1)Oc1ccc(Cl)cc1C(=O)C21CC(c2ccccc2)=NO1 (stereo unspecified)	ARNT-TACC3 inh 24
CC(=O)Nc1ccc(NC(=O)C(=O)NCC(c2ccco2)N2CCc3ccccc32)cc1 (stereo unspecified)	Bfl-1 A1 inh 32.2
NC(=O)NC(=O)CC1S/C(=N/N=C2/NC(=O)CS2)NC1=O (stereo unspecified)	ARNT-TACC3 inh 66
Cn1cnc([N+](=O)[O-])c1S(=O)(=O)c1cccc(Cl)c1	Bfl-1 A1 inh 7.8
O=C(c1cc(Cl)nc2ccccc12)N(Cc1nnc(-c2ccc(Cl)cc2)o1)C1CC1	none
O=C(CCSc1ccccc1)Nc1ccc(S(=O)(=O)Nc2ncccn2)cc1	AI-2 QS modul -79
COc1ccc(N2CCN(CCCNC(=O)C(=O)c3c[nH]c4ccccc34)CC2)cc1	ARNT-TACC3 inh 48.0
COc1ccc(S(=O)(=O)N(C(=O)c2ccncc2)c2ccc(OC(=O)c3ccncc3)cc2)cc1	SUMO Mot1 rescue 309

Screening results: PubChem BioAssay, several laboratories
